# From PubChem BioAssay
# This is a sample that favours compounds with a hit; in the whole collection about 6.5% have one here.
# Lassa entry inh = qHTS for Inhibitors of binding or entry into cells for Lassa Virus. Lassa virus pseudotype entry inhibition, cell reporter. Potency, µM (doses to about 37.9 µM), for inactives: at the highest dose activity change, negative = inhibition, hits mostly inhibitors. 300,000 tested, 1.2% active; calls by dose curve; tested in HEK293 cells; note: potency is the fitted concentration of half-maximal effect; nearly all actives have a fitted effect of over 50% in size
# MARV entry inh = qHTS for inhibitors of binding or entry into cells for Marburg Virus; Marburg virus pseudotyped entry inhibition, cell reporter; 300,000 tested, 1.8% active; AID 540276, 2011; Potency, µM (top dose mostly 37.8 µM), for the others: top-dose activity change, negative = inhibition, most hits filed as inhibitors; calls by dose curve; tested in HEK293 cells; note: potency is the fitted concentration of half-maximal effect
# VACV mCherry inh = qHTS for Stage-Specific Inhibitors of Vaccinia Orthopoxvirus: mCherry Reporter Primary qHTS | Vaccinia virus mCherry reporter infection, fluorescence | Potency, µM (titrated, usually from 36.5 µM), without a hit: at the top dose activity change, negative = inhibition, actives largely listed as inhibitors | 310,000 tested, 0.63% active; calls by dose curve; tested in A549 cells; note: potency is the fitted concentration of half-maximal effect; nearly all actives have a fitted effect of over 35% in size
# FMDV inh = High Throughput Screening for Foot and Mouth Disease Virus Antivirals; FMDV antiviral cell-based qHTS; Potency, µM (highest dose often 57.9 µM), for the others: top-dose activity change, negative = inhibition, usual class: inhibitors; 410,000 tested, 1.2% active; AID 1159524, 2015; calls by dose curve; tested in HEK293T cells; note: read-out not given here; potency is the fitted concentration of half-maximal effect; nearly all actives have a fitted effect of over 45% in size
# Vaccinia Venus = qHTS for Stage-Specific Inhibitors of Vaccinia Orthopoxvirus: Venus Reporter Primary qHTS; Vaccinia virus Venus reporter expression, fluorescence; Potency, µM (series often up to 36.5 µM), for inactives: at the highest dose activity change, negative = inhibition, usual class: inhibitors; 330,000 tested, 0.46% active; calls by dose curve; tested in A549 cells; note: potency is the fitted concentration of half-maximal effect; nearly all actives have a fitted effect of over 30% in size
# HCMV inh = qHTS Assay for inhibitors of the human cytomegalovirus (HCMV); HFF cells, HCMV-luciferase reporter, 72 h; hits give low values; AID 1259415, 2018; activity change, negative = inhibition, % at 57.5 µM; 410,000 tested, 4.5% active; in the data active = activity change below about -60%; inconclusive = no clear call, values can overlap the other calls; inactive = above about -39%
#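 After 16 h attachment at 37C, HFF cells received test compound and HCMV-luciferase (1 PFU/cell); reporter luminescence read 72 h later, data normalized against buffer-only and known inhibitor Salinomycin.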
# Numbers without * were called inactive; i = inactive; ? = inconclusive; . = not tested or not shown; + = active, no number; ! = not confirmed by another sample; [ ] = another dose, or the depositor's remark. % is set by controls: 0 for no effect and ±100 for the full control effect.
SMILES,Lassa entry inh,MARV entry inh,VACV mCherry inh,FMDV inh,Vaccinia Venus,HCMV inh
CCCCNS(=O)(=O)c1ccc(OCC(=O)N2CCN(Cc3ccc4c(c3)OCO4)CC2)cc1,.,.,.,-21%,.,-83*
Cc1nn2c(=O)cc(COC(=O)c3ccc(NC(=O)CCc4ccccc4)cc3)nc2s1,2%[46.1 µM],.,-1%,11µM*,-6%,56
Cc1cccc(-c2cnc(C)nc2C2CCCN(C(=O)c3cccc(Cn4cccn4)c3)C2)c1 (stereo unspecified),.,.,-8%,-19%,1%,.
Cc1ccc(C(=O)N/C(=C\c2ccc(-c3cccc([N+](=O)[O-])c3)o2)C(=O)NCCCN2CCOCC2)cc1,.,.,.,-22%,.,-62*
CN(C)CCNC(=O)/C(=C/c1ccc(-c2cccc(Cl)c2)o1)NC(=O)c1ccccc1,?,8.2µM*,-23%,-16%,-6%,12
COc1ccccc1NC(=O)N1CC(=O)N2[C@H](C1)[C@@H](c1ccc(Br)cc1)[C@@H]2CO,.,.,.,.,.,7
CC(=O)Nc1ccc(CN(C)CC2CCCN(CCc3cccc(C(F)(F)F)c3)C2)cc1 (stereo unspecified),?,10µM*,-27%,-29%,-24%,-30
Cn1cc(CN(CCCN2CCOCC2)C(=S)Nc2cccc(Cl)c2)c2ccccc21,?,?,?,-16%,-25%,-78*
COc1ccccc1-c1nnc(C2CCN(S(=O)(=O)c3ccccc3)CC2)o1,9%[46.1 µM],-1%[46.1 µM],-14%,3%,-11%,-12
O=C(CC1C(=O)N(c2ccc(F)cc2)C(=O)N1Cc1ccc2c(c1)OCO2)Nc1ccc(F)cc1 (stereo unspecified),-13%[46.1 µM],-7%[46.1 µM],1%,-2%,-4%,-1
CC1(C(=O)N2CCC(CO)(Cc3cccc(C(F)(F)F)c3)CC2)CC1,.,.,.,?,.,-10
CNCCCCOc1ccccc1-c1ccccc1,?,7.1µM*,-22%,-14%,?,?
C[C@H]1COc2cccc(NCCO)c2S(=O)(=O)N1,6%[46.1 µM],.,.,.,.,3
S=C(NCc1ccccc1)Nc1cccc(Cl)c1,-1%,-35%,-7%,62%,-14%,-84*
O=c1c2ccccc2nc(/C=C\c2ccccc2F)n1-c1ccc(O)cc1,-28%[46.1 µM],.,i,-8%,-15%,-30
COc1ccc(C(=O)c2cn(Cc3ccccc3F)c3cc4c(cc3c2=O)OCCO4)cc1OC,-13%[46.1 µM],2%[46.1 µM],-12%,-9%,-12%,-28
COc1ccccc1C(=O)Nc1ccc(C(=O)OCc2cc(=O)n3nc(C)sc3n2)cc1,22%[46.1 µM],.,?,16µM*,?,70
COc1ccc2c(c1)[C@@]1(OCCC=C[C@@H]1C)C(=O)N2Cc1ccccc1C(F)(F)F,.,-15%[14.2 µM],.,.,.,.
CN(CC(=O)O)c1ccc(/C=C/c2ccnc3ccccc23)cc1,.,.,-2%,.,-4%,.
O=C(Nc1cccc(S(=O)(=O)NC2=NCCC2)c1)c1ccccc1,2%,27%,-6%,10%,-18%,-31
CCc1ccc2c(c1)NC(=O)C2(C)Cc1ccccc1OC (stereo unspecified),.,.,-14%,-22%,-19%,-71*
CCCCC(=O)N(Cc1ccc(-c2ccccc2-c2nn[nH]n2)cc1)[C@@H](C(=O)O)C(C)C,.,.,i,3%,-17%,.
C=Cn1ccnc1P(=S)(c1ccc(Cl)cc1)c1nccn1C=C,19%[46.1 µM],-2%[46.1 µM],-8%,-8%,-10%,-76*
CC(=O)Nc1ccc(N(CC(O)Cn2c3ccccc3c3ccccc32)S(=O)(=O)c2ccc(C)cc2)cc1 (stereo unspecified),11µM*,?,?,?,?,-35
CCCCCCCCCCCCCCCC(C)C1=NCCN1 (stereo unspecified),.,.,-11%,.,-6%,.
SMILES,Lassa entry inh,MARV entry inh,VACV mCherry inh,FMDV inh,Vaccinia Venus,HCMV inh
O=c1c2ccccc2nc(/C=C/c2ccc([N+](=O)[O-])o2)n1-c1ccc(O)cc1,?,3.2µM*,3.5µM*,?,-25%,-100*
CCOP(=O)(OCC)c1cccc(O)c1,23%,16%[46.1 µM],-21%,-13%,-2%,-65*
Cc1cccc(-n2c(/C=C/c3c(C)[nH]c4ccccc34)nc3ccccc3c2=O)c1,3%[46.1 µM],.,-27%,-20%,-20%,7
CCOC(=O)c1ccc(NC(=O)CNC(=O)c2ccccc2)cc1,?,7%,.,22%,.,25
Cc1c(P(=S)(c2ccccc2)c2ccccc2)[n+]2ccccc2n1C/C=C/c1ccccc1,.,.,.,?,.,-99*
CNC[C@@H]1OCc2cnnn2CCCC(=O)N([C@@H](C)CO)C[C@H]1C,.,.,.,.,.,-13
CCc1nn2c(=O)cc(COC(=O)c3ccc(NC(=O)COc4ccccc4C)cc3)nc2s1,7%[46.1 µM],.,-8%,6%,0%,-16
Cc1cc(N2CCCC(C(=O)Nc3cccc4ccccc34)C2)n2ncnc2n1 (stereo unspecified),-22%,-15%[46.1 µM],-13%,?,-6%,-69*
COc1ccc([C@@H]2Sc3ccccc3N(CCN(C)C)C(=O)[C@@H]2OC(C)=O)cc1,2.3µM*,?,-14%,-16%,-13%,-7
COc1cc2c(cc1OC)CN(C(=O)CSc1ccccc1C)CC2,2%,16%,i,?,-18%,-38
COc1cc(CN2CCOc3ccc(CN4CCC(O)(c5cccnc5)CC4)cc3C2)cc(OC)c1,.,.,-17%,5%,4%,.
Cc1ccc(Nc2cc(C)nc3ccccc23)c(C)c1,-9%,10µM*,i,?,-23%,?
Cc1ccc(-n2c(C)cc(C(=O)CSc3nncs3)c2C)cc1,?,?,?,.,?,-71*
O=C(NCC1CCN(c2ccc(S(=O)(=O)N3CCOCC3)cc2)CC1)c1ccc(Cl)cc1,?,?,.,40µM*,?,?
COc1ccccc1CCc1nnc(CCC(=O)NCC(C)Oc2cccnc2)o1 (stereo unspecified),.,.,.,-22%,.,28
CCN(CC)CCNc1ncnc2c1sc1nc(N3CCOCC3)c3c(c12)CC(C)(C)SC3,4%,-8%,.,0%,.,-37
COc1cccc(C(=O)NCCS(=O)(=O)NCc2ccco2)c1,13%,19%[46.1 µM],-20%,8%,3%,-68*
COC(=O)C1=C(C(=O)OC)[C@@H]2N(Cc3ccccc3)c3ccccc3[C@@]23C[C@@H](CO)N(C(=O)CC(C)C)C3=N1,.,-38%[14.2 µM],.,.,.,.
COc1ccc(C2=C(C(C)=O)Sc3nnc(-c4ccc(C)cc4)n3N2C(C)=O)cc1OC,?,.,?,-29%,?,-99*
O=C(c1cn(-c2ccccc2)nc1-c1cccc(Br)c1)N1CCOCC1,1%,?,-4%,4%,-13%,-63*
